Test results as given in PubChem BioAssay AID1159580 (chemical genetic matrix, 2015).
About 2,000 (36%) of roughly 5,500 compounds were called active. Not shown: some 18% with an inconclusive outcome. Cut-off read from the data, not from the text of the source: active = normalized growth mostly below about 0.91 (no sharp cut-off); inconclusive = no clear call, values can overlap the other calls; inactive = mostly above about 0.92. The list shows a part of the results.

Assay: chemical genetic growth profiling, strain panel (AID 1159580);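 note: tested at 20 µM; growth read once vehicle control cultures reached saturation at 30 °C; 1 = growth at the plate median or of vehicle wells; lower values mean less growth of the strain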
Conditions: growth OD
[1] = S. cerevisiae deletion strains, locus YDL101C, strain DUN1, stronger effect = lower value
[2] = S. cerevisiae deletion strains, locus YHR030C, strain SLT2, stronger effect = lower value
[3] = S. cerevisiae deletion strains, locus YAL013W, strain DEP1, stronger effect = lower value
[4] = S. cerevisiae deletion strains, locus YBR229C, strain ROT2, stronger effect = lower value
[5] = S. cerevisiae deletion strains, locus YDR150W, strain NUM1, stronger effect = lower value
[6] = S. cerevisiae deletion strains, locus YEL061C, strain CIN8, stronger effect = lower value
[7] = S. cerevisiae deletion strains, locus YGR078C, strain PAC10, stronger effect = lower value
[8] = S. cerevisiae deletion strains, locus YHR087W, strain rtc3, stronger effect = lower value
[9] = S. cerevisiae deletion strains, locus YJR043C, strain POL32, stronger effect = lower value
[10] = S. cerevisiae deletion strains, locus YJR075W, strain HOC1, stronger effect = lower value
[11] = S. cerevisiae deletion strains, locus YKL190W, strain CNB1, stronger effect = lower value
[12] = S. cerevisiae deletion strains, locus YLR039C, strain RIC1, stronger effect = lower value
[13] = S. cerevisiae deletion strains, locus YLR058C, strain SHM2 (second series), stronger effect = lower value
[14] = S. cerevisiae deletion strains, locus YLR085C, strain ARP6, stronger effect = lower value
[15] = S. cerevisiae deletion strains, locus YLR262C, strain YPT6, stronger effect = lower value
[16] = S. cerevisiae deletion strains, locus YML094W, strain GIM5, stronger effect = lower value
[17] = S. cerevisiae deletion strains, locus YMR219W, strain ESC1, stronger effect = lower value
[18] = S. cerevisiae deletion strains, locus YMR263W, strain SAP30, stronger effect = lower value
[19] = S. cerevisiae deletion strains, locus YNL153C, strain GIM3, stronger effect = lower value
[20] = S. cerevisiae deletion strains, locus YNL298W, strain CLA4 (second series), stronger effect = lower value
[21] = S. cerevisiae deletion strains, locus YNL322C, strain KRE1, stronger effect = lower value
[22] = S. cerevisiae deletion strains, locus YNR030W, strain Alg12, stronger effect = lower value
[23] = S. cerevisiae deletion strains, locus YPL055C, strain LGE1, stronger effect = lower value
[24] = S. cerevisiae deletion strains, locus YPL241C, strain CIN2, stronger effect = lower value
[25] = S. cerevisiae deletion strains, locus YPR135W, strain CTF4, stronger effect = lower value

Measured: normalized growth

FC(F)(F)c1ccc(NC(=S)Nc2ccc(C(F)(F)F)cc2Cl)c(Cl)c1
inactive: S. cerevisiae deletion strains, locus YAR019C, strain CDC15, stronger effect = lower value 0.964 | S. cerevisiae deletion strains, locus YBL105C, strain PKC1, stronger effect = lower value 0.969 | S. cerevisiae deletion strains, locus YBR135W, strain CKS1, stronger effect = lower value 0.955 | S. cerevisiae deletion strains, locus YBR136W, strain MEC1, stronger effect = lower value 0.969 | S. cerevisiae deletion strains, locus YBR160W, strain CDC28, stronger effect = lower value 0.948 | S. cerevisiae deletion strains, locus YDL017W, strain CDC7, stronger effect = lower value 0.965 | S. cerevisiae deletion strains, locus YDL028C, strain MPS1, stronger effect = lower value 0.952 | [1] 0.993 | S. cerevisiae deletion strains, locus YDL108W, strain KIN28, stronger effect = lower value 0.946 | S. cerevisiae deletion strains, locus YDL132W, strain cdc53, stronger effect = lower value 0.949 | S. cerevisiae deletion strains, locus YDL214C, strain PRR2, stronger effect = lower value 0.921 | S. cerevisiae deletion strains, locus YDR052C, strain DBF4, stronger effect = lower value 0.979 | S. cerevisiae deletion strains, locus YDR054C, strain cdc34, stronger effect = lower value 0.976 | S. cerevisiae deletion strains, locus YDR226W, strain ADK1, stronger effect = lower value 0.936 | S. cerevisiae deletion strains, locus YDR477W, strain SNF1, stronger effect = lower value 0.938 | S. cerevisiae deletion strains, locus YER123W, strain YCK3, stronger effect = lower value 0.902 | S. cerevisiae deletion strains, locus YER133W, strain GLC7, stronger effect = lower value 0.933 | S. cerevisiae deletion strains, locus YFL009W, strain cdc4, stronger effect = lower value 0.921 | S. cerevisiae deletion strains, locus YFL029C, strain CAK1, stronger effect = lower value 0.968 | S. cerevisiae deletion strains, locus YFR003C, strain YPI1, stronger effect = lower value 0.955 | S. cerevisiae deletion strains, locus YFR019W, strain FAB1, stronger effect = lower value 0.932 | S. cerevisiae deletion strains, locus YFR028C, strain CDC14, stronger effect = lower value 0.953 | S. cerevisiae deletion strains, locus YGR040W, strain KSS1, stronger effect = lower value 0.929 | S. cerevisiae deletion strains, locus YGR052W, strain FMP48, stronger effect = lower value 0.937 | S. cerevisiae deletion strains, locus YGR092W, strain DBF2, stronger effect = lower value 0.911 | S. cerevisiae deletion strains, locus YHR079C, strain IRE1, stronger effect = lower value 0.948 | S. cerevisiae deletion strains, locus YHR082C, strain KSP1, stronger effect = lower value 0.926 | S. cerevisiae deletion strains, locus YHR205W, strain SCH9, stronger effect = lower value 0.919 | S. cerevisiae deletion strains, locus YIL147C, strain SLN1, stronger effect = lower value 0.962 | S. cerevisiae deletion strains, locus YJL095W, strain BCK1, stronger effect = lower value 0.919 | S. cerevisiae deletion strains, locus YJL128C, strain PBS2, stronger effect = lower value 0.956 | S. cerevisiae deletion strains, locus YJL157C, strain FAR1, stronger effect = lower value 0.928 | S. cerevisiae deletion strains, locus YJR016C, strain ILV3, stronger effect = lower value 0.966 | S. cerevisiae deletion strains, locus YJR066W, strain TOR1 (second series), stronger effect = lower value 0.95 | S. cerevisiae deletion strains, locus YJR066W, strain TOR1, stronger effect = lower value 0.886 | S. cerevisiae deletion strains, locus YKL048C, strain ELM1, stronger effect = lower value 0.946 | S. cerevisiae deletion strains, locus YKL067W, strain YNK1, stronger effect = lower value 0.907 | S. cerevisiae deletion strains, locus YKL101W, strain HSL1, stronger effect = lower value 0.898 | S. cerevisiae deletion strains, locus YKL193C, strain SDS22, stronger effect = lower value 0.954 | S. cerevisiae deletion strains, locus YKL203C, strain TOR2, stronger effect = lower value 1.03 | S. cerevisiae deletion strains, locus YLR133W, strain CKI1, stronger effect = lower value 0.923 | S. cerevisiae deletion strains, locus YLR403W, strain SFP1, stronger effect = lower value 0.949 | S. cerevisiae deletion strains, locus YML070W, strain DAK1, stronger effect = lower value 0.902 | S. cerevisiae deletion strains, locus YMR001C, strain CDC5, stronger effect = lower value 0.961 | S. cerevisiae deletion strains, locus YMR205C, strain PFK2 (second series), stronger effect = lower value 0.929 | S. cerevisiae deletion strains, locus YMR277W, strain FCP1, stronger effect = lower value 0.944 | S. cerevisiae deletion strains, locus YNL006W, strain LST8, stronger effect = lower value 0.961 | S. cerevisiae deletion strains, locus YNL020C, strain ARK1, stronger effect = lower value 0.887 | S. cerevisiae deletion strains, locus YNL161W, strain CBK1, stronger effect = lower value 0.967 | S. cerevisiae deletion strains, locus YNL183C, strain NPR1, stronger effect = lower value 0.929 | S. cerevisiae deletion strains, locus YNL207W, strain RIO2, stronger effect = lower value 0.948 | S. cerevisiae deletion strains, locus YNL222W, strain SSU72, stronger effect = lower value 0.95 | S. cerevisiae deletion strains, locus YNL307C, strain MCK1 (second series), stronger effect = lower value 0.888 | S. cerevisiae deletion strains, locus YOL078W, strain AVO1, stronger effect = lower value 0.955 | S. cerevisiae deletion strains, locus YOL136C, strain PFK27, stronger effect = lower value 0.908 | S. cerevisiae deletion strains, locus YOR061W, strain CKA2, stronger effect = lower value 0.911 | S. cerevisiae deletion strains, locus YOR119C, strain RIO1, stronger effect = lower value 0.954 | S. cerevisiae deletion strains, locus YOR231W, strain MKK1, stronger effect = lower value 0.92 | S. cerevisiae deletion strains, locus YOR329C, strain SCD5, stronger effect = lower value 0.971 | S. cerevisiae deletion strains, locus YPL031C, strain PHO85, stronger effect = lower value 0.945 | S. cerevisiae deletion strains, locus YPL153C, strain RAD53, stronger effect = lower value 0.927 | S. cerevisiae deletion strains, locus YPL204W, strain HRR25, stronger effect = lower value 0.916 | S. cerevisiae deletion strains, locus YPL209C, strain IPL1, stronger effect = lower value 0.972 | S. cerevisiae deletion strains, locus YPL256C, strain CLN2, stronger effect = lower value 0.929 | S. cerevisiae deletion strains, locus YPR025C, strain CCL1, stronger effect = lower value 0.966 | S. cerevisiae deletion strains, locus YPR106W, strain ISR1, stronger effect = lower value 0.956 | S. cerevisiae deletion strains, locus YPR111W, strain DBF20, stronger effect = lower value 0.929 | S. cerevisiae deletion strains, strain NNK1, stronger effect = lower value 0.959 | S. cerevisiae deletion strains, strain TSCII, stronger effect = lower value 0.97
active: [2] 0.83 | S. cerevisiae deletion strains, locus YLR113W, strain HOG1, stronger effect = lower value 0.836

CC(=O)NN(C)c1ccc(C(F)(F)F)cc1[N+](=O)[O-]
inactive: [3] 1.01 | [4] 1.01 | [1] 1 | [5] 0.991 | [6] 1.02 | [7] 1 | [2] 1.11 | [8] 1.01 | S. cerevisiae deletion strains, locus YJL187C, strain SWE1, stronger effect = lower value 1.02 | [9] 1.01 | [10] 1 | [11] 1.01 | [12] 1 | [13] 1.01 | [14] 1.04 | [15] 0.986 | [16] 1.02 | [17] 1.01 | [18] 1.01 | [19] 1.01 | [20] 1.01 | [21] 1.01 | [22] 1.02 | [23] 0.989 | [24] 1.02 | [25] 1.07

NC(=S)Nc1cc(Cl)ccc1Cl
inactive: [3] 0.99 | [4] 0.976 | [1] 0.975 | [5] 0.906 | [6] 0.961 | [7] 0.975 | S. cerevisiae deletion strains, locus YGR229C, strain SMI1, stronger effect = lower value 1 | [2] 0.888 | [8] 0.953 | [9] 0.997 | [10] 0.997 | [11] 0.999 | [12] 0.947 | [13] 0.981 | [14] 0.919 | [15] 0.979 | [16] 0.915 | [17] 1 | [18] 0.969 | S. cerevisiae deletion strains, locus YNL128W, strain TEP1, stronger effect = lower value 0.993 | [19] 1 | [20] 0.944 | [21] 0.987 | [22] 0.988 | [23] 0.835 | [24] 0.988 | [25] 0.84 | S. cerevisiae strains, strain wild type, stronger effect = lower value 0.99
